Assay outcomes as filed in PubChem.
Most compounds without a hit are left out; they make up all but 19% or so of the library.
HT1080 IDH1KD tx: kills HT-1080 cells with IDH1 knockdown | HT-1080 IDH1 knockdown viability, ATP luminescence, 48 h | Potency, µM (series often up to 46.1 µM), for inactives: at the highest dose activity, negative = toxicity, most hits filed as cytotoxic | 2% of 360,000 active;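 note: potency is the fitted concentration of half-maximal effect; 0% = DMSO wells and -100% = cell-free medium wells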
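After a 2 h attachment period, IDH1KD HT-1080 cells took pin-transferred compound for 48 h at 37 °C; ATP-based luminescence after 10 min room-temperature reagent incubation reported viability.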
IL-1B inflam inh: inflammasome signaling inhibition, IL-1 beta readout; THP-1 LPS/ATP IL-1B secretion, AlphaLISA, 16 h; active compounds read low; activity change, % at 57.5 µM; 4.7% of 360,000 active; in the data active = activity change below about -50%; inconclusive = mostly about -30% to -49%
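Secreted IL-1B measured by AlphaLISA bead assay after 16 h compound exposure of THP-1 cells; compounds (final up to 57.5 uM) added 1 h before LPS (250 ng/mL) and ATP (1.25 mM) stimulation; lower signal means less secretion.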
TDP1 cell CPT: DT40-hTDP1 cell growth loss with CPT; 12% of 420,000 active; AID 686979; Potency, µM (titrated, usually from 46.2 µM), for inactives: at the top dose activity change, negative = growth inhibition, most hits filed as inhibitors; chicken DT40 Tdp1-/-;hTDP1 cells + 20 nM CPT, ATP luminescence, 48 h; note: potency is the fitted concentration of half-maximal effect; nearly all actives have a fitted effect of over 55% in size
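Chicken DT40 Tdp1-/- cells stably complemented with human TDP1 were seeded at 400 cells/well in medium containing 20 nM camptothecin, exposed to pin-transferred compounds, and grown at 37 °C for at least 48 hr. Viability was read as ATP luminescence.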
HT1080NT lethal: kills 2HG-producing HT-1080-NT fibrosarcoma cells; Potency, µM (highest dose often 46.1 µM), for the others: top-dose activity, negative = less viability, usual class: cytotoxic; HT-1080-NT fibrosarcoma viability, CellTiter-Glo ATP luminescence, 48 h; 1.6% of 360,000 active;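 note: NT is the 2HG producing partner of a matched IDH1 knockdown line; potency is the fitted concentration of half-maximal effect; 0% = DMSO-treated cells and -100% = media-only wells without cells; nearly all actives have a fitted effect of over 55% in size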
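Toxicity toward the 2HG-producing NT line was scored as %Activity, normalised to DMSO and no-cell wells, from CellTiter-Glo luminescence after 48 hours' treatment.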
DT40 TDP1 no CPT: qHTS for Inhibitors of human tyrosyl-DNA phosphodiesterase 1 (TDP1): qHTS in cells in absence of CPT; DT40 Tdp1-/- hTDP1 cells, no CPT, ATP luminescence, 48 h; Potency, µM (top dose mostly 46.2 µM), inactives show at the top dose activity change, negative = growth inhibition, most hits filed as inhibitors; 15% of 420,000 active; AID 686978, 2013; note: potency is the fitted concentration of half-maximal effect; nearly all actives have a fitted effect of over 55% in size
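Seeded 400 DT40-hTDP1 cells/well (vehicle DMSO, no 20 nM CPT); pinned compounds; ≥48 hr at 37 °C; CellTiter-Glo luminescence as viability measure.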
* hit, by the source's call; ? = inconclusive; nt = no result given. Unless noted, calls come from the whole dose curve; as a rule, active = well fitted curve in the direction sought with a large enough effect; inconclusive = small, poorly fitted or top-dose-only effect, or another doubt; inactive = no such curve, though single readings can be large; an effect the other way counts as inactive or inconclusive. Unless noted, % is set by controls: 0 for no effect and ±100 for the full control effect.

SMILES	HT1080 IDH1KD tx	IL-1B inflam inh	TDP1 cell CPT	HT1080NT lethal	DT40 TDP1 no CPT
COc1ccccc1CNc1nc(NCc2ccccc2F)c2sccc2n1	20.6µM*	-82.8*	2.91µM*	23.1µM*	4.11µM*
CNc1n[nH]c(=S)s1	20.4%	20.0	4.6%	11.9%	-9.7%
CC(C)(C)[C@H]1CCC(=O)N([C@H](CC#N)Cc2ccccc2)CC1	16.0%	-8.0	?	18.3%	17.8µM*
O=[N+]([O-])c1ccc(O)c(C=Nc2ccc3nc(-c4ccccc4)[nH]c3c2)c1	-23.6%	-2.3	-8.4%	-29.0%	-23.4%
O=C(c1ccco1)N1CCN(c2nc3ccc(Cl)cc3s2)CC1	nt	nt	?	nt	23.1µM*
O=C(NCCc1csc(-c2ccccc2)n1)c1cccs1	-2.3%	?	23.1µM*	3.2%	9.2µM*
O=C(NCCN1CCOCC1)c1cc(-c2ccco2)on1	10.3%	3.3	14.6µM*	3.9%	14.6µM*
Cc1c(O)c(=O)ccn1Cc1ccccc1	-11.8%	90.8	23.1µM*	-22.8%	18.4µM*
O=C(c1cccc(N2C(=O)C3C4C=CC(C4)C3C2=O)c1)N1CCN(c2ccccc2)CC1 (stereo unspecified)	8.2%	?	3.1%	-8.9%	-13.7%
CC(C)Cn1c(=O)c2sccc2n2c(CCCC(=O)NCc3ccccc3Cl)nnc12	nt	nt	-10.8%	nt	-19.5%
COCCNc1nc2c(S(=O)(=O)c3ccccc3)nnn2c2ccc(Cl)cc12	nt	nt	-22.6%	nt	?
CC(=O)c1ccc(NC(=O)c2sc(-n3nc(C)c(Cc4ccc5c(c4)OCO5)c3C)nc2C)cc1	nt	nt	16.4µM*	nt	16.4µM*
O=C(NCc1ccc(F)cc1)C1CCN(c2cnccn2)CC1	-13.1%	20.6	18.4µM*	-9.5%	?
O=c1c(Cl)c(Cl)cnn1Cc1ccccc1Cl	18.4µM*	-99.8*	2.59µM*	?	1.03µM*
Cc1noc(/C=C/c2cccs2)c1S(=O)(=O)N1CCC(C(=O)NCCCN2CCCC(C)C2)CC1 (stereo unspecified)	-24.7%	-50.9*	?	-3.0%	?
CCc1nc2c(OCC(N)=O)cccn2c1N(C)C(=O)c1cccs1	8.2%	42.0	-6.4%	?	-4.8%
CCN1CCN(S(=O)(=O)c2ccc(Cl)c(C(=O)NC(C)c3ccccc3Cl)c2)CC1 (stereo unspecified)	-2.1%	-4.3	-7.7%	-6.3%	?
CCCN1CCc2c(sc(NC(=S)NC(=O)c3ccccc3)c2C#N)C1	-8.4%	0.0	20.6µM*	-10.8%	?
N=C1/C(=C\c2ccc(Br)o2)C(=O)N=C2SC(CC(=O)N3CCCCC3)=NN12	1.8%	-9.9	6.51µM*	4.7%	7.31µM*
CCOc1ccc(C2C=C(c3ccccc3)Nc3nnnn32)cc1 (stereo unspecified)	-13.7%	16.4	-22.6%	-10.8%	?
O=C(CSc1nc2ccccc2o1)Nc1nc(-c2ccccc2)c(-c2ccccc2)s1	-1.8%	-0.2	18.4µM*	3.9%	11.6µM*
Nc1sc(-c2ccccc2)cc1-c1n[nH]c(=S)n1C1CCCCC1	1.46µM*	28.7	16.4µM*	3.66µM*	2.59µM*
COc1cc(-c2nc(-c3ccc4c(c3)[nH]c(=O)n4C)no2)cc(OC)c1OC	nt	nt	-15.7%	nt	-13.5%
NC(=O)C1CCN(C(=O)c2cc(Cl)c3c(c2)OCCO3)CC1	-2.8%	-6.9	1.6%	-5.6%	-3.7%
CC(=O)NC(c1ccccc1)c1nc(-c2cccc(F)c2)cs1 (stereo unspecified)	4.4%	-21.1	?	7.2%	?
COc1cc(/C=N/NC(=O)NC23CC4CC(CC(C4)C2)C3)ccc1O	?	?	-23.9%	25.9µM*	?
Cc1ccc(OCC(=O)N(Cc2ccco2)C2CCS(=O)(=O)C2)cc1C (stereo unspecified)	0.5%	-1.0	-7.3%	-0.8%	-26.8%
